The values below come from PubChem BioAssay (NCATS).

Assay [1] in a line: Viability counterscreen for antagonist of constitutive androstane receptor (CAR) against the NCATS DSHEA and TCM libraries (AID 1794837).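 Note: compound exposure lasted 24 h before viability reading; 0% is about no effect.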 Put shortly:
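Fluorescence from CellTiter-Fluor reports live-cell protease activity in HepG2-CYP2B6-hCAR cells treated for 24 h with substances alongside 48 uM CITCO.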

The nature of assay [2]: Viability counterscreen for agonist of constitutive androstane receptor (CAR) against the NCATS DSHEA and TCM libraries (AID 1794838).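 Note: HepG2 cells with CYP2B6 reporter and hCAR plus 0.75 µM PK11195 antagonist; 0% is about no effect.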 A digest of the protocol: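 In agonist mode, PK11195 is added at 0.75 uM final to HepG2-CYP2B6-hCAR cells dosed with test substances. Cultures incubate 24 h at 37C before a protease-based fluorogenic viability readout.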
For orientation: A counterscreen serves to expose hits that act by an unwanted route or on another target.

Assay [3] deals with Cytochrome P450 2D6 (Homo sapiens) (UniProt P10635). The experiment in a line: qHTS for inhibitors of CYP2D6 against the NCATS DSHEA and TCM libraries (AID 1919972). Note: % is set by controls: 0 for no effect and ±100 for the full control effect. Put shortly: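 Steps: enzyme plus luciferin substrate dispensed; test substances pinned; 15 min RT; 1x NADPH regenerating solution added, 30–45 min RT protected from light; detection reagent, 30 min RT; luminescence measured. Minus-enzyme wells as background.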

Assay [4] in a line: Quantitative high throughput screen for delayed death inhibitors of the malarial parasite plastid, 96 hour incubation (AID 488745). Note: potency is the fitted concentration of half-maximal effect; nearly all actives have a fitted effect of over 70% in size. A digest of the protocol:
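Growth of reporter-bearing P. falciparum in red cells is measured after 96 h with compound, covering two erythrocytic cycles. Luminescence from the integrated luciferase serves as the growth signal.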

Assay [5] can be described thus: S16 Schwann cell PMP22 intronic element firefly luciferase assay (AID 624032). Note: nearly all actives have a fitted effect of over 30% in size. Note: potency is the fitted concentration of half-maximal effect. A digest of the protocol: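 Rat S16 Schwann cells stably carrying firefly luciferase driven by a PMP22 intronic element, in 10% FBS, treated 24 h at 37 C. ONE-Glo luminescence normalized to PTC124 control and DMSO (0%); curves classed by r2, magnitude and activity.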
The target of assay [6] is Alpha-galactosidase (Coffea arabica) (UniProt Q42656). The experiment in a line: Counterscreen for Glucocerebrosidase Inhibitors: qHTS Assay for Coffee Bean alpha-Galactosidase at pH 5.9 (AID 998).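 Note: plate controls were uninhibited enzyme for no effect and no-enzyme basal signal for full effect.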 Put shortly: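 Green coffee bean enzyme (2 nM) with 4-methylumbelliferyl alpha-D-galactopyranoside (80 uM) in 50 mM citric acid, 0.005% Tween-20, pH 5.9, 20 min at room temperature; compounds 0.7 nM–77 uM. Stopped at pH 10, fluorescence Ex365/Em440; Hill-fit AC50.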

The target of assay [7] is M-phase phosphoprotein 8 (Homo sapiens) (UniProt Q99549). The experiment in a line: qHTS Validation Assay for Inhibitors for MPP8 Chromodomain Interactions with Methylated Histone Tails (AID 488949). Note: nearly all actives have a fitted effect of over 55% in size. Note: potency is the fitted concentration of half-maximal effect. Put shortly:
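Disruption of the preformed MPP8–trimethyl-H3K9 peptide complex (both 50 nM, 30 min, RT) is measured after 30 min compound exposure, using AlphaScreen proximity beads; aurintricarboxylic acid titration serves as plate control.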
(In qHTS, concentration-response curves come from the screen itself.)

The target in assay [8] is Chromobox protein homolog 1 (Homo sapiens) (UniProt P83916). The experiment in a line: qHTS Validation Assay for Inhibitors of HP1-beta Chromodomain Interactions with Methylated Histone Tails (AID 488953). Note: potency is the fitted concentration of half-maximal effect; nearly all actives have a fitted effect of over 50% in size. Put shortly:
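Measured as loss of AlphaScreen luminescence from streptavidin donor and nickel acceptor beads (10 ug/mL final) bridging HP1-beta and biotin-H3(1-18)K9me3, each 50 nM. Compounds met the preassembled complex for 30 min at RT.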

A short description of assay [9]: Validation screen for small molecules that induce genotoxicity in human embryonic kidney (HEK293T) cells expressing luciferase-tagged ELG1 (AID 493106). Note: 0% is about no effect. A digest of the protocol:
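Reporter-gene quantitative HTS in HEK293T cells carrying luciferase-tagged ELG1, whose level climbs under genotoxic stress. Compound exposure lasts 16 hr at 37 °C before luciferase detection.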

Assay [10] addresses ATPase family AAA domain-containing protein 5 (Homo sapiens) (UniProt Q96QE3). Briefly: Validation screen for small molecules that inhibit ELG1-dependent DNA repair in human embryonic kidney (HEK293T) cells expressing luciferase-tagged ELG1 (AID 493107). Note: potency is the fitted concentration of half-maximal effect; nearly all actives have a fitted effect of over 70% in size. Put shortly: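 Quantitative HTS in HEK293T cells carrying luciferase-tagged ELG1, stimulated with 5-fluorouridine alongside compound for 16 hr. Loss of luciferase signal marks inhibition of ELG1 response.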

Assay [11] is described as follows: Inducers of the Endoplasmic Reticulum Stress Response (ERSR) in human glioma: Validation (AID 504836). Note: 0% is about no effect. A digest of the protocol:
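Stably transfected U87-MG glioma cells carrying a GRP78-based luciferase sensor; 16 h compound incubation. Luminescence end-point read 10 min after Bright-Glo addition at room temperature.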

Assay [12] has as its target Arylsulfatase A (Homo sapiens) (UniProt P15289). The experiment in a line: qHTS screen for enhancers of Arylsulfatase A (ASA1): LOPAC Validation Assay (AID 720538). Note: 0% is about no effect. A digest of the protocol:
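First, ASA-I179S fibroblasts from an MLD patient adhered for 6 hrs. Next, compounds were added for 48h. Then pNCS substrate (0.5mM final) with lysis buffer reacted 14h at room temperature before NaOH stop and fluorescence measurement.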

Assay [13] is described as follows: qHTS for differential inhibitors of proliferation of Plasmodium falciparum line 7G8 (AID 1815).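 Note: potency is the fitted concentration of half-maximal effect; parasite growth measured after three days of incubation.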
Assay [14] can be described thus: qHTS for differential inhibitors of proliferation of Plasmodium falciparum line GB4 (AID 1816).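 Note: potency is the fitted concentration of half-maximal effect; parasite growth measured after 72 h incubation.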 The conditions noted are these: Potency: Plasmodium falciparum GB4 proliferation inhibition.
A short description of assay [15]: qHTS for differential inhibitors of proliferation of Plasmodium falciparum line Dd2 (AID 1882). Note: potency is the fitted concentration of half-maximal effect; nearly all actives have a fitted effect of over 65% in size. The conditions noted are these: Potency: Plasmodium falciparum Dd2 proliferation inhibition. A digest of the protocol: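 SYBR Green I DNA fluorescence read-out, ex 485/em 535 nm. Signals were normalized to 0.29 uM artemisinin and DMSO wells, then corrected using vehicle-only plates flanking each stack. Parasite growth ran 72 h in erythrocytes before lysis.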

A short description of assay [16]: High Content Imaging Cell-Based qHTS for Inhibitors of the mTORC1 Signaling Pathway in MEF (Tsc2-/-, p53-/-) Cells (AID 2666). Note: potency is the fitted concentration of half-maximal effect. A digest of the protocol: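 Phospho-rpS6 (Ser235/236) immunofluorescence, normalized and scored as % positive cells using rapamycin and DMSO controls, was read in empty-vector Tsc2-/-, p53-/- MEFs after 24 h compound exposure at 37 C; propidium iodide counted cells.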

A short description of assay [17]: High Content Imaging Cell-Based qHTS for Inhibitors of the mTORC1 Signaling Pathway in MEF Cells (AID 2667). Note: potency is the fitted concentration of half-maximal effect. A digest of the protocol: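 WT MEFs (Tsc2-/-, p53-/- re-expressing Tsc2), in DMEM + 10% FBS, were treated with compound for 24 h at 37 C. Cells were then fixed and stained for phospho-rpS6 Ser235/236 with propidium iodide as cell count. Values are % positive cells, with thresholds set against rapamycin-treated cells.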

The target in assay [18] is Cytochrome P450 3A4 (Homo sapiens) (UniProt P08684). Briefly: qHTS for inhibitors of CYP3A4 against the NCATS DSHEA and TCM libraries (AID 1919971). Note: potency is the fitted concentration of half-maximal effect. Put shortly:
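Light output from converted D-luciferin reports remaining CYP activity. Compounds preincubate with enzyme and substrate for 15 min; NADPH regeneration (1x final) runs the reaction for 30-45 min.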

The target in assay [19] is Nuclear receptor subfamily 1 group I member 2 (Homo sapiens) (UniProt O75469). Briefly: Dual reporter qHTS for agonist of Pregnane X Receptor (hPXR) against the NCATS DSHEA and TCM libraries: Luminescence readout (AID 1920059). Note: 0% is about no effect. Put shortly:
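hPXR-Luc HepG2 cells, 2000/well in 5% charcoal-stripped FBS medium, attached 5 h, then exposed 24 h at 37C to compounds. Viability by CellTiter-Fluor, then luciferase luminescence with ONE-Glo.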

Assay [20] in a line: qHTS profiling for inhibitors of Plasmodium falciparum proliferation (AID 504749).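 Note: 0% = DMSO vehicle and full inhibition = artemisinin control; nearly all actives have a fitted effect of over 60% in size.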 As to conditions: P. falciparum in erythrocytes, SYBR Green DNA, 72 h, at 28.7 µM (top of the series). Put shortly: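 Readout was DNA-dye fluorescence from lysed cultures, ex 485/em 535 nm. Parasitized red cells had grown 72 h with compound; data scaled between 0.29 uM artemisinin and DMSO wells and corrected using vehicle-only plates.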

Results filed as inconclusive are left out. More than one record can exist for a structure, and the calls need not agree. Active and inactive are the calls of the source. Calls come from the whole dose curve; as a rule, active = well fitted curve in the direction sought with a large enough effect; inconclusive = small, poorly fitted or top-dose-only effect, or another doubt; inactive = no such curve, though single readings can be large; an effect the other way counts as inactive or inconclusive.

M-phase phosphoprotein 8 (Homo sapiens), sequence (Q99549 whole entry, looked up): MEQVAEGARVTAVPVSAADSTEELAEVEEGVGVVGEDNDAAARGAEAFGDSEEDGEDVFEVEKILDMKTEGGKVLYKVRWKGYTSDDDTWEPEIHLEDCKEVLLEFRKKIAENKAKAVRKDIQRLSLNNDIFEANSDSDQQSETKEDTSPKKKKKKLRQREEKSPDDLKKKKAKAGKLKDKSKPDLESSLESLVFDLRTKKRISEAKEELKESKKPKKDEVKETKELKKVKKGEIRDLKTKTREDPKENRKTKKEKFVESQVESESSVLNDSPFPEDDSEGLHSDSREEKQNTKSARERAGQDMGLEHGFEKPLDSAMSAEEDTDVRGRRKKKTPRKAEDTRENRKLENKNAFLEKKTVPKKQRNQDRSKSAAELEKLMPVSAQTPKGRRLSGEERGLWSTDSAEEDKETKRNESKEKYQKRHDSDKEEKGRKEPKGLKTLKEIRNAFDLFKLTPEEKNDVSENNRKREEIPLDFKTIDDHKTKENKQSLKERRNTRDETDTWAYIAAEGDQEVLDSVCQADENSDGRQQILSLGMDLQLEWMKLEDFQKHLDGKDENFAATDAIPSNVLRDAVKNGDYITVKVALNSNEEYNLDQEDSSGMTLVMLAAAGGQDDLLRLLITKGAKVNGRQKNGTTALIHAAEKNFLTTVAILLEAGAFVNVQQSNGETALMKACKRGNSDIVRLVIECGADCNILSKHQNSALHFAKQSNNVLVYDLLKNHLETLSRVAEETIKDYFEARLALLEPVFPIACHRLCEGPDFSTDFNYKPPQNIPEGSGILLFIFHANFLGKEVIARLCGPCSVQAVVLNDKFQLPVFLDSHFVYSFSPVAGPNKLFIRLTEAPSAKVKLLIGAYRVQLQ
Chromobox protein homolog 1 (Homo sapiens), sequence (P83916 whole entry, looked up): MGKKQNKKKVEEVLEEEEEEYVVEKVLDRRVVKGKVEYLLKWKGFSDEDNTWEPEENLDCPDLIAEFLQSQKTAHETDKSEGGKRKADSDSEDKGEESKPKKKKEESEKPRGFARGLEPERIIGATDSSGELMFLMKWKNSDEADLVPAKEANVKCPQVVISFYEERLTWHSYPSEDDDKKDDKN
Cytochrome P450 3A4 (Homo sapiens), sequence (P08684 whole entry, looked up): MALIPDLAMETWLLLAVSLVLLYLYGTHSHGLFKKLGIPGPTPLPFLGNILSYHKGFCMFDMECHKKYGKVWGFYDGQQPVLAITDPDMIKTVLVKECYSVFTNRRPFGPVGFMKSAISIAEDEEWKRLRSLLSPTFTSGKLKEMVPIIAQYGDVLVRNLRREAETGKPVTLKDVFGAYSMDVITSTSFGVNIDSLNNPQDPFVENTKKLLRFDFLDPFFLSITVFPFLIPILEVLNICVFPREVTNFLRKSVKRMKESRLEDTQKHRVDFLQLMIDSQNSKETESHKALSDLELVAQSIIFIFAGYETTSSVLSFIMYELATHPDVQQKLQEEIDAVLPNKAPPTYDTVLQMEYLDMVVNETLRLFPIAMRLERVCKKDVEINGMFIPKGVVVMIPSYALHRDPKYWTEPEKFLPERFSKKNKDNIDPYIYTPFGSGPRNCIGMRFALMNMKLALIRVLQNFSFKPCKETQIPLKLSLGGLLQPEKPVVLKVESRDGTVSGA
Alpha-galactosidase (Coffea arabica), sequence (Q42656 whole entry, looked up): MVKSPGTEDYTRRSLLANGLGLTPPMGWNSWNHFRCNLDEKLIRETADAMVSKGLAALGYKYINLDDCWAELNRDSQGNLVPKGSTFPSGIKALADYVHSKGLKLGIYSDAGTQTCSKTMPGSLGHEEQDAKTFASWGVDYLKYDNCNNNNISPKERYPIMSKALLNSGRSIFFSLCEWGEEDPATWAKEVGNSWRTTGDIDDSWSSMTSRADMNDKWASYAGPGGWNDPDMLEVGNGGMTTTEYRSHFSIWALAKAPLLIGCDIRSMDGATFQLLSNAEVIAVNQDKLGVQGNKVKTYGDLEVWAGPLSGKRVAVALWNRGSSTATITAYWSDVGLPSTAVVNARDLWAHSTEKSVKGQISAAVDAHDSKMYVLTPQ
Nuclear receptor subfamily 1 group I member 2 (Homo sapiens), sequence (O75469 whole entry, looked up): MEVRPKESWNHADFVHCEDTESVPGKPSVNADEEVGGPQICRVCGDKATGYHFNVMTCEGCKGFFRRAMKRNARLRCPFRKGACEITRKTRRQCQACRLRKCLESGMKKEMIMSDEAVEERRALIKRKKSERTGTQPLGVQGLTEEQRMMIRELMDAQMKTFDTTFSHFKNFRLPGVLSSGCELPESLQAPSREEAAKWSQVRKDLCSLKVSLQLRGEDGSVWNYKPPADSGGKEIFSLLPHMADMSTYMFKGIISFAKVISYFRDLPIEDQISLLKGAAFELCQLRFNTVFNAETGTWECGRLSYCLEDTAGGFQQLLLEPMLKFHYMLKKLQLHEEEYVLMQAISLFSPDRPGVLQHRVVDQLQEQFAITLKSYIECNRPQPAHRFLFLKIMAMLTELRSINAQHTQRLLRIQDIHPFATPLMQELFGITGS
Arylsulfatase A (Homo sapiens), sequence (P15289 whole entry, looked up): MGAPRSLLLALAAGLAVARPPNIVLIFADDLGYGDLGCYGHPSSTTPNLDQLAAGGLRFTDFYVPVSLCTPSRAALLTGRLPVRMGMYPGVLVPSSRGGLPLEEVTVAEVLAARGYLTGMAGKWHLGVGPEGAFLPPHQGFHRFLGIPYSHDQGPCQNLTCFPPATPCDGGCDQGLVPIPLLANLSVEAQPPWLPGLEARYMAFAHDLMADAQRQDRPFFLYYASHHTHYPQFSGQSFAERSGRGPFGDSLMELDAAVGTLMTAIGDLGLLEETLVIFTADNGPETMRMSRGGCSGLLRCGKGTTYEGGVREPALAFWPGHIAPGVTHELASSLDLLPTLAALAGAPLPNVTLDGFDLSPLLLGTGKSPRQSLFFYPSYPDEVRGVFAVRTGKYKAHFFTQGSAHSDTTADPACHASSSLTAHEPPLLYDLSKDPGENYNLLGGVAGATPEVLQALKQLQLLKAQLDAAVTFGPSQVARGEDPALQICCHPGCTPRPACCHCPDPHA
Cytochrome P450 2D6 (Homo sapiens), sequence (P10635 whole entry, looked up): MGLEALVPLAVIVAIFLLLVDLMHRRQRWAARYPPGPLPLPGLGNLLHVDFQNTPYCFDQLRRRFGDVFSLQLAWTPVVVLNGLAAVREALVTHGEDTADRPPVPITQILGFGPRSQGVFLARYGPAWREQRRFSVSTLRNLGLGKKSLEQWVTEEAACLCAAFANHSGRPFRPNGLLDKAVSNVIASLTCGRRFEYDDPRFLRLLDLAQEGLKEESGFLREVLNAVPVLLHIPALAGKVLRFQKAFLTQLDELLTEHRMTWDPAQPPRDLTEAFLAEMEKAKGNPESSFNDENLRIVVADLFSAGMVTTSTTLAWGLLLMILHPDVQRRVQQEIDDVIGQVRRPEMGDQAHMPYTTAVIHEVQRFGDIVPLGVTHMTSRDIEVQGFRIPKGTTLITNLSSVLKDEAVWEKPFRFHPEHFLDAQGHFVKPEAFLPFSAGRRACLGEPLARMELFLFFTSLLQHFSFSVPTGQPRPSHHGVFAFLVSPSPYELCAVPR

As to `CC[C@@H]1CN2CC[C@]3(C(=O)Nc4ccccc43)[C@@H]2C[C@@H]1/C(=C\OC)C(=O)OC`, the outcome in [1] and in assay [2] was inactive. The Potency entry in [3] is “inactive”.

On to `CC(=O)O[C@H]1C[C@@H]2CCC3C(CC[C@@]4(C)[C@H]3C[C@H]([N+]3(C)CCCCC3)[C@@H]4OC(C)=O)[C@@]2(C)C[C@@H]1[N+]1(C)CCCCC1` (stereo partly drawn), for which, in assay [4], the Potency was 13.1 µM (active).

`C[S+](CC[C@H](N)C(=O)O)C[C@H]1O[C@@H](n2cnc3c(N)ncnc32)[C@H](O)[C@@H]1O` (stereo partly drawn): the Potency result in assay [5] was “inactive”.

With `COc1cc(OC)c(/C=C2/C(=O)Nc3ccccc32)c(OC)c1`, the call in [6], in assay [9], in assay [11] and in assay [12] was inactive. Further, the Potency in assay [7] was 12.6 µM (active) and inactive; in [8] it was 31.6 µM (active); in assay [10] it was 16.4 µM (active).

Regarding `S=C(S)N1CCCC1`, the result in [6], in [9] and in assay [11] was inactive. Besides, the Potency in [13] is 2.82 µM (active); in assay [14], 2.82 µM (active); in assay [15] it was 7.94 µM (active); in assay [16], 2.61 µM (active); in assay [17] it was 2.93 µM (active); in assay [4], 5.86 µM (active). Further, the Potency in [8] was 44.7 µM (active). In addition, in [7], the Potency entry is “inactive”.

For `CN1C[C@H](C(=O)N[C@]2(C)O[C@@]3(O)C4CCCN4C(=O)[C@H](Cc4ccccc4)N3C2=O)C[C@@H]2c3cccc4[nH]cc(c34)C[C@H]21` (stereo partly drawn), the Potency is 0.224 µM (active) in assay [13], 2.24 µM (active) in assay [14] and 2.51 µM (active) in [15].

For the compound `O=S(=O)(O)O`, the Potency entry in assay [18] and in assay [19] was “inactive” in each case.

Regarding `COC1=CC(=O)O[C@@H](/C=C/c2ccc3c(c2)OCO3)C1`, in [18], the Potency was 14.1 µM (active). For the same compound, in [19], the Potency entry was “inactive”.

Regarding `C[C@]12CC[C@H]3[C@@H](CCC4=CC(=O)CC[C@@]43C)[C@@H]1CC[C@@H]2O`, the Potency in [5] was 8.09 µM (active). In addition, the results for the activity, negative = inhibition in assay [20] (parasite line A) and in assay [20] (parasite line B) were -11.8% (inactive) and -14.6% (inactive), respectively.
